Screening results as filed in PubChem BioAssay.
An excerpt weighted towards active compounds, which were near 1.4% of everything screened.
p53 reactivation: restores transcriptional activity of mutant p53; H1299 p53-A138V BP100-luciferase reporter, luminescence, 24 h; Potency, µM (highest dose often 92.2 µM), hits mostly activators; 320,000 compounds, 0.063% hits; AID 504706; further: nearly all actives have a fitted effect of over 45% in size
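H1299 (p53-null), stable ts p53-A138V + BP100-Luc; 1000 cells/well, Opti-MEM/10% FBS; cpd 4 pt, 1:5; 24 h, 37 deg C, 5% CO2; detection reagent 10 min RT; luminescence.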
ASM inhibitor: human S-ASM enzyme inhibition; placental ASM, HMU-PC fluorogenic substrate, 60 min; Potency, µM (doses to about 57.5 µM), most hits filed as inhibitors; 340,000 compounds, 0.006% hits
Target sequence (P17405 47-631 limits assumed): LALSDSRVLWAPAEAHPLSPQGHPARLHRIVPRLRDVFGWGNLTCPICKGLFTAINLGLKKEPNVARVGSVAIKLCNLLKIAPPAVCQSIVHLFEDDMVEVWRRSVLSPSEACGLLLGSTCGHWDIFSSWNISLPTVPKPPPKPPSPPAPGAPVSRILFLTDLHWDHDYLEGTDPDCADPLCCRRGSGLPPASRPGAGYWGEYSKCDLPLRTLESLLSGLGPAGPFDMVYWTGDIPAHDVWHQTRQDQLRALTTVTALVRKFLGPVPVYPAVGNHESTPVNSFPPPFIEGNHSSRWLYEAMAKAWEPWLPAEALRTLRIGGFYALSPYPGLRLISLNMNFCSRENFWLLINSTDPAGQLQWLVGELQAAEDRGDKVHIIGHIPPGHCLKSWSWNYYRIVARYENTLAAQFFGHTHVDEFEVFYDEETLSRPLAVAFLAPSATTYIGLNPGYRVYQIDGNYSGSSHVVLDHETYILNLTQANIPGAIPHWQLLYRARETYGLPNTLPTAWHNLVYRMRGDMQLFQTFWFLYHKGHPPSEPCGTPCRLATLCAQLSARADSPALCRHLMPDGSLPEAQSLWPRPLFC
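Human placenta-derived ASM enzyme was preincubated with compound for 10 minutes at room temperature, then given fluorogenic substrate HMU-PC0 (9 uM final) for 60 minutes at 37 °C; a pH 10 stop preceded fluorescence reading at Ex 386/Em 447 nm.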
Mm-Cpn inhibitor: M. maripaludis TRiC chaperonin inhibition; purified Mm-Cpn ATPase, ADP Transcreener TR-FRET; Potency, µM (series often up to 76.9 µM), most hits filed as inhibitors; 330,000 compounds, 0.031% hits; AID 504842; further: nearly all actives have a fitted effect of over 80% in size
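Compound-treated chaperonin, 25 nM final, turns over 10 uM ATP at 37°C for 30 min following a 10 min preincubation; ADP generated competes with ADP-d2 for Eu-cryptate antibody, lowering FRET.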
KCNH2 3.1 inh: blocks the human KCNH2 3.1 channel isoform | activity change, % (tested at about 1.8 µM) | 340,000 compounds, 0.95% hits | U2OS KCNH2 3.1, thallium flux FluxOr; stronger effect = lower value;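 active means maximum activity change below -70%; inconclusive means maximum activity change from -70% to -50%; inactive means maximum activity change above -50%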;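 further: thallium influx rate constant from kinetic fluorescence after stimulation buffer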
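U2OS cells transduced with KCNH2 3.1 mutant virus (1.77 x 10^8 /mL, 4 h), plated overnight at 37 C, loaded 45 min with FluxOr dye plus Red40 quencher. Thallium flux rate constant from kinetic reads after stimulation buffer, normalised to controls.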
uPA surface inh: cell surface uPA generation inhibition. 330,000 compounds, 0.31% hits. cell surface uPA generation assay, qHTS. AID 540303. Potency, µM (doses to about 38.3 µM), hits mostly inhibitors; active means well fitted inhibition curve with a large enough effect; inconclusive means small, poorly fitted or top-dose-only effect; inactive means no such curve, though single readings can be large or run the other way; tested in mouse RAW 264.7 cells; further: nearly all actives have a fitted effect of over 55% in size
KCNH2 WT inh: inhibitors of human wildtype KCNH2 potassium channel. Q12809. U2OS, BacMam KCNH2, thallium flux FluxOr; stronger effect = lower value. activity change, % at 1.84 µM. 340,000 compounds, 0.37% hits;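 active means maximum activity change below -70%; inconclusive means maximum activity change between -70% and -50%; inactive means maximum activity change above -50%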
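U2OS cells were transduced with wild-type KCNH2 virus (2.03 x 10^8 / mL) for 4 h at room temperature, then cultured overnight at 37 C. Thallium flux was read with FluxOr dye. Rate constants were normalized to DMSO controls.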
Each line names hits and unclear results; the compound was inactive in the other large screens. Unless noted, the call rests on the fitted dose curve; in most records, active means well fitted curve in the direction sought with a large enough effect; inconclusive means small, poorly fitted or top-dose-only effect, or another doubt; inactive means no such curve, though single readings can be large; an effect the other way counts as inactive or inconclusive.

COc1ccc(NC(=O)c2ccc(CN3CCN(c4ccccc4)CC3)cc2)cc1OC	p53 reactivation inconclusive
CSc1ccc(CN2CCC(N3CCC(C(=O)NC4CC4)CC3)CC2)cc1	none (no result: p53 reactivation, ASM inhibitor, Mm-Cpn inhibitor, uPA surface inh)
Nc1cc(C(=O)OCC(=O)NNC(=O)c2ccccc2)ccc1Cl	none
COC(=O)[C@@]1(Cc2ccc(OC)cc2)[C@@H]2[C@@H](CC(=O)[C@H]2CC(=O)C(=O)N(C)C)CN1C(=O)c1ccccc1	none
CCOc1cccc(/C=C/c2ccc3cccc(O)c3n2)c1OC	p53 reactivation 13µM
O=C(c1cc([N+](=O)[O-])ccc1N1CCOCC1)N1CCN(c2ccc([N+](=O)[O-])cc2)CC1	KCNH2 3.1 inh -106.4, KCNH2 WT inh -124.6
Fc1ccc(OCc2nc(-c3ccncc3)n[nH]2)cc1	none
COc1cc(C(=O)Nc2ccc3c(c2)nc(C)n3C)cc(OC)c1OC	uPA surface inh 5.6µM
OC(COCc1cccs1)CN1CCN(c2ccccc2Cl)CC1 (stereo not given)	KCNH2 3.1 inh -83.4
COC(=O)C[C@H]1C[C@@H]2c3cc(NS(=O)(=O)c4cccc(OC)c4)ccc3O[C@@H]2[C@@H](CO)O1	none (no result: p53 reactivation, ASM inhibitor, Mm-Cpn inhibitor, uPA surface inh)
O=C(O)C1(Nc2ccc(Br)cc2)CCCC1	none (no result: p53 reactivation, Mm-Cpn inhibitor)
COc1cccc(NC(=O)NCCCN2CCN(c3ccc(F)cc3)CC2)c1	KCNH2 3.1 inh -82
COc1ccc(N2CCN(CCC(N)=O)CC2)cc1	none
CCOC(=O)/C(=C/c1ccc(OC(F)F)cc1)C1=Nn2c(nnc2-c2ccc(Cl)cc2)SC1	KCNH2 3.1 inh -83.4, KCNH2 WT inh inconclusive (no result: p53 reactivation, Mm-Cpn inhibitor)
CCOC(=O)N1CCN(CC(=O)Nc2ccc([N+](=O)[O-])cc2C(=O)Nc2ccccc2F)CC1	none (no result: KCNH2 WT inh)
Cc1ccc(C(=O)Nc2nc(-c3ccccn3)cs2)cc1S(=O)(=O)N1CCOCC1	p53 reactivation inconclusive, uPA surface inh inconclusive
CCc1ccc(OCC(O)CN2CCN(c3ccccn3)CC2)cc1 (stereo not given)	none
O=C(NCCCn1ccnc1)/C(=C/c1ccccc1)NC(=O)c1ccccc1	KCNH2 3.1 inh -113, KCNH2 WT inh -137
COc1ccc(N2CCN(CCNC(=O)Nc3ccc(C)c(Cl)c3)CC2)cc1	KCNH2 3.1 inh -90 (no result: KCNH2 WT inh)
COc1ccc(C(=O)C2CCN(C(=O)c3ccc(OC)cc3)CC2)cc1	KCNH2 3.1 inh -84
Cc1ccc(CN2CC(C(=O)N3CCN(S(=O)(=O)c4cc(C)ccc4C)CC3)CC2=O)cc1 (stereo not given)	none
COc1cc(C(=O)N/N=C/c2ccc(OC)c(CN3CCN(c4ccc(F)cc4)CC3)c2)ccc1O	KCNH2 3.1 inh -105 (no result: KCNH2 WT inh)
COCCCn1nnnc1SCC(=O)Nc1ccc2c(c1)OCCO2	none
COC(=O)c1ccccc1NC(=O)CCCCCn1nnc2ccccc2c1=O	none
Cc1ccc(C)c(Nc2nc3c(S(=O)(=O)c4ccccc4)nnn3c3ccccc23)c1	KCNH2 3.1 inh -72
O=C(CSc1nnc(SCc2ccccc2)s1)NNC(=S)Nc1ccccc1	ASM inhibitor inconclusive, KCNH2 WT inh -85
O=C(Nc1nc(-c2ccccn2)cs1)c1cc(S(=O)(=O)N2CCOCC2)ccc1F	p53 reactivation inconclusive, uPA surface inh 10µM
COc1ccc(C2=NOC(Cn3nc(C(=O)NCc4cccc(C(F)(F)F)c4)cc3-c3ccccc3)C2)cc1 (stereo not given)	KCNH2 3.1 inh -73.9
S=c1nc(-c2ccc(Br)cc2)[nH]c2ccccc12	KCNH2 WT inh -141
CCN1CCN(c2ccc(NC(=O)c3ccc(Cl)c(N4CCCC4=O)c3)cc2)CC1	none
O=C(Nc1cccc(S(=O)(=O)NC2=NCCC2)c1)c1ccc(C(F)(F)F)cc1	none
CN1CCN(S(=O)(=O)c2ccc(C#N)cc2)C(c2ccccc2)C1 (stereo not given)	none
O=[N+]([O-])c1cc(-n2cnnn2)ccc1N1CCC(Cc2ccccc2)CC1	KCNH2 3.1 inh -81
COc1ccc(/C=N/NC(=O)c2ccccc2F)cc1CN1CCN(c2ccc(F)cc2)CC1	KCNH2 3.1 inh -105, KCNH2 WT inh inconclusive
O=[N+]([O-])c1ccc(/C=C/C2=NN(c3ccccc3)C(c3ccco3)C2)o1 (stereo not given)	p53 reactivation inconclusive, KCNH2 3.1 inh -73
CC(=O)c1cccc(NC(=O)COC(=O)Cn2cnc3ccccc32)c1	none
CCOc1cc2nc(-c3ccc(OC)c(OC)c3)nc(NCCCN3CCOCC3)c2cc1OC	KCNH2 WT inh -93
O=C(O)c1ccccc1NN=Cc1ccccc1	KCNH2 3.1 inh -77 (no result: p53 reactivation, Mm-Cpn inhibitor)
CCCC(=O)Nc1c2c(nn1-c1ccccc1)CSC2	KCNH2 3.1 inh -113.6
O=C1Nc2ccccc2CCC1Sc1nnc(-c2ccc(Cl)cc2)s1 (stereo not given)	KCNH2 3.1 inh -72
CC(C)(C)OC(=O)N1CCC[C@H]1C(=O)N/N=C/c1ccc2ncccc2c1	none
Cc1cc(NC(=O)CSc2nc3ccccc3c(=O)n2Cc2ccc(F)cc2)no1	none
COc1cccc2sc(Nc3nc(-c4ccccn4)cs3)nc12	p53 reactivation 25µM (no result: ASM inhibitor, KCNH2 3.1 inh, uPA surface inh, KCNH2 WT inh)
O=C(O)C(CCc1ccccc1)N1CCOCC1 (stereo not given)	none (no result: p53 reactivation, ASM inhibitor, Mm-Cpn inhibitor, uPA surface inh)
CCN(CC)Cc1ccccc1CNC(=O)c1cccc(S(=O)(=O)Nc2ccc3c(c2)OCO3)c1	KCNH2 3.1 inh inconclusive
CCOc1ccc(NC(=O)CN(C)C(=O)COc2cccc3c2OC(C)(C)C3)cc1OCC	none
Cn1c(C(=O)Nc2ccc3c(c2)OCO3)cc2c(=O)n(C)c3ccccc3c21	none
C#CCOCCOCCOCCNc1nc(N2CCN(C(=O)Cn3cc(CCO)nn3)CC2)nc(N2CCN(C(=O)Cn3cc(CCCCN)nn3)CC2)n1	none (no result: p53 reactivation, Mm-Cpn inhibitor)
Cc1ccc2c(c1)C(=O)N1[C@H]3c4cc(Cl)ccc4OC[C@@H]3[C@H](c3ccccc3)[C@]1(C)C(=O)N2	KCNH2 3.1 inh -83, uPA surface inh inconclusive
C[N+]1=C(/C=C/Nc2ccccc2Cl)C(C)(C)c2ccccc21	KCNH2 WT inh -80
O=c1[nH]cnc2c1ccn2C1OC(CO)C(O)C1O (stereo not given)	uPA surface inh 4µM (no result: p53 reactivation, Mm-Cpn inhibitor)
COc1cc(C)ccc1OCc1cc(C(=O)NC(c2ccccn2)C(F)(F)F)no1 (stereo not given)	KCNH2 3.1 inh -86.6 (no result: p53 reactivation, ASM inhibitor, Mm-Cpn inhibitor, uPA surface inh)
CC(C)COc1ccc(C(=O)OCC(=O)N(C)CC(=O)Nc2ccc(F)cc2)cc1	none
Cc1ccc(C(=O)N/C(=C\c2ccc(F)cc2)C(=O)NCCCn2ccnc2)cc1	KCNH2 3.1 inh -114, KCNH2 WT inh -95
O=[N+]([O-])/C(Cl)=C(/NCCO)C(Cl)=C(Cl)Cl	none (no result: p53 reactivation, Mm-Cpn inhibitor)
CCCN1CCC(=O)N([C@H](CSc2ccc(OC)cc2)Cc2ccccc2)CC1	KCNH2 3.1 inh -101, uPA surface inh inconclusive
Cc1cc(C(=O)COC(=O)c2ccccc2O)c(C)n1CC1CCCO1 (stereo not given)	uPA surface inh inconclusive
Nc1nc(SCC(=O)c2c(N)n(C3CC3)c(=O)[nH]c2=O)n[nH]1	none
Oc1cccc2ccc(/C=C/c3ccccc3Cl)nc12	p53 reactivation inconclusive
